21 compounds from PubChem BioAssay (NCI) can be followed below.

This is part of a sample that, as a whole, favours compounds with a hit. Of some 79,000 tested, about 15% had one in any assay. Values without a mark were called inactive. Active and inactive are the calls of the source. Rule as the data show it: active = growth inhibition above about 70%; inactive = the rest.

Experiment [1] is described as follows: NCI Yeast Anticancer Drug Screen. Data for the rad50 strain (AID 155).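 Also: 0% = growth of vehicle-only cultures of the same strain.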 The settings on record: S. cerevisiae rad50 strain growth inhibition; at 50.0 µM; active compounds read high. The method in brief: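 Cells are treated with compound, grown, and their growth is then scored against vehicle-only cultures of the same repair-deficient yeast strain.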
The nature of experiment [2]: NCI Yeast Anticancer Drug Screen. Data for the mec2-1 strain (AID 157). The settings on record: S. cerevisiae mec2-1 strain, at 50.0 µM, active compounds read high. In short, it runs like this:
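Cells of the genetically defined mec2-1 yeast strain are incubated with test compound. Inhibition of growth is calculated against vehicle-treated controls.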

Experiment [3] in a line: NCI Yeast Anticancer Drug Screen. Data for the sgs1 mgt1 strain (AID 161).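 Also: 0% = growth of cultures given vehicle only.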 As to conditions: S. cerevisiae sgs1 mgt1 strain, at 50.0 µM, active compounds read high. The method in brief: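 Read-out: growth inhibition vs vehicle controls. Cells: mutant yeast strain deficient in DNA damage repair.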
The nature of experiment [4]: NCI Yeast Anticancer Drug Screen. Data for the cln2 rad14 strain (AID 165).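 Also: 0% = growth equal to vehicle treated cultures.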 As to conditions: S. cerevisiae cln2 rad14 strain, at 50.0 µM, active compounds read high. The method in brief:
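The screen exposed genetically defined yeast (cln2 rad14) to test compounds and scored growth inhibition relative to vehicle-treated controls.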

Experiment [5] can be described thus: NCI Yeast Anticancer Drug Screen. Data for the bub3 strain (AID 167). As to conditions: S. cerevisiae bub3 mutant strain, at 50.0 µM, active compounds read high. In short, it runs like this:
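Part of a panel of yeast mutants defective in DNA damage repair or cell cycle regulation. Each strain is grown with compound, and inhibition is calculated relative to solvent-treated cultures.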

Experiment [6] in a line: NCI Yeast Anticancer Drug Screen. Data for the mlh1 rad18 strain (AID 175). As to conditions: S. cerevisiae mlh1 rad18 strain growth inhibition; at 50.0 µM; active compounds read high. The method in brief: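 Compound-treated yeast growth, normalised to vehicle controls. Strain bears defined DNA repair mutations.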

As to `O=P(CCc1ccccc1)(OCCCl)OCCCl`, the growth inhibition in experiment [1] is 10.2%; in experiment [2], 2.15%; in experiment [3], 3.85%; in experiment [4], 14.3%; in experiment [5], 6.5%; in experiment [6], -5%.
For the compound `CC(=O)NC(CCCNC(=O)OCc1ccccc1)C(=O)NCc1ccccc1` (stereo unspecified), the growth inhibition is -9.1% in experiment [1]; -20.9% in experiment [2]; -30% in experiment [3]; -1.35% in experiment [4]; -16.9% in experiment [5]; -36% in experiment [6].
For `COC(=O)c1c2c(cc3c1CC1(C3)Cc3cc4c(c(C(=O)OC)c3C1)CCC4)CCC2`, the growth inhibition in experiment [1] is 3.25%; in experiment [2], -35.6%; in experiment [3] it was -3.65%; in experiment [4], -0.8%; in experiment [5], -7.85%; in experiment [6], 10.3%.
Take `CS(=O)(=O)Oc1ccccc1OS(C)(=O)=O`: the growth inhibition in experiment [1] is 7.95%; in experiment [2], 8.85%; in experiment [3], -14.3%; in experiment [4] it was -27.1%; in experiment [5], 2.6%; in experiment [6], -9.65%.
Take `CSc1ccc(NC(=O)C(Cl)Cl)cc1`: the growth inhibition was -3.35% in experiment [1]; 5.8% in experiment [2]; 5.1% in experiment [3]; 13% in experiment [4]; -15.3% in experiment [5]; 1.9% in experiment [6].
For the compound `CNC(=O)/C(=C\c1ccccc1)NC(C)=O`, the growth inhibition is 9% in experiment [1]; -13.6% in experiment [2]; 6% in experiment [3]; -54.7% in experiment [4]; 17.9% in experiment [5]; -25.1% in experiment [6].
Turning to `Cc1ccc(S(=O)(=O)NC2(C=O)CCCC3CCCCC32)cc1` (stereo unspecified), the growth inhibition in experiment [1] was 33%; in experiment [2], 6%; in experiment [3], -5.45%; in experiment [4], -9.15%; in experiment [5], 0%; in experiment [6], 20.6%.
On to `C/C(=C1/N=C(c2ccccc2)OC1=O)c1ccccc1`, for which the growth inhibition was 39.5% in experiment [1]; 70% (active) in experiment [2]; 65.4% in experiment [3]; 75.7% (active) in experiment [4]; 94.6% (active) in experiment [5]; 80.5% (active) in experiment [6].
As for `CNC1C(CO)OC(OC)C1O` (stereo unspecified), the growth inhibition in experiment [1] is 10.8%; in experiment [2], 12%; in experiment [3], 7.1%; in experiment [4] it was 8%; in experiment [5], 1.2%; in experiment [6] it was -2.85%.
In the case of `COc1ccc(C(O)C(CN(C)C)CN(C)C)cc1` (stereo unspecified), the growth inhibition is -0.75% in experiment [1]; -19.6% in experiment [2]; 6.65% in experiment [3]; 8.15% in experiment [4]; 8.7% in experiment [5]; 10.8% in experiment [6].
Consider `CCC(=O)Nc1cc([N+](=O)[O-])cc([N+](=O)[O-])c1`, for which the growth inhibition in experiment [1] is 8.1%; in experiment [2], -7.3%; in experiment [3] it was -13.3%; in experiment [4], -32.5%; in experiment [5], -36.9%; in experiment [6] it was -23.6%.
`CC(=O)NC1C(O)OC(COCc2ccccc2)C(OCc2ccccc2)C1OCc1ccccc1` (stereo unspecified): the growth inhibition was 6.9% in experiment [1]; -1.8% in experiment [2]; -10.4% in experiment [3]; 7.25% in experiment [4]; -5.35% in experiment [5]; -15.1% in experiment [6].
Take `Cc1ccc(N2N=S=CC2=O)cc1`: the growth inhibition in experiment [1] is 40.7%; in experiment [2], 11.3%; in experiment [3], 37.5%; in experiment [4], 13.4%; in experiment [5], 20.3%; in experiment [6], 34%.
On to `CCC(=O)OCCCC1CCCO1` (stereo unspecified), for which the growth inhibition in experiment [1] is 7.85%; in experiment [2], -0.55%; in experiment [3], 1.05%; in experiment [4], -9.8%; in experiment [5], 2%; in experiment [6], -2.05%.
For the compound `Nc1ccnc(Cl)n1`, the growth inhibition in experiment [1] is -2.45%; in experiment [2] it was -6.05%; in experiment [3], -13.2%; in experiment [4], 0.4%; in experiment [5], 0.4%; in experiment [6], -0.95%.
`COc1ccc(/C=C\c2cc(OC)c(OC)c(OC)c2)cc1OC`: the growth inhibition was 5.2% in experiment [1]; 9.05% in experiment [2]; -17.7% in experiment [3]; 3.05% in experiment [4]; -13.1% in experiment [5]; 12% in experiment [6].
Regarding `C=C1C(C2(C)C=CC(=O)OC3(C)COC(=O)CC32)C(OC=O)C(OC(=O)C(O)C(C)CC)C2(C)C(c3ccoc3)CC(OC(C)=O)C12O` (stereo unspecified), the growth inhibition in experiment [1] was 7.9%; in experiment [2], -5.2%; in experiment [3], -4.65%; in experiment [4] it was -0.45%; in experiment [5] it was 16.3%; in experiment [6] it was -21.4%.
As for `COC(=O)C(C(=O)c1ccccc1)c1ccccc1` (stereo unspecified), the growth inhibition in experiment [1] was 30.6%; in experiment [2], 16.9%; in experiment [3] it was 9.5%; in experiment [4] it was 6.35%; in experiment [5], 8.4%; in experiment [6], 38.7%.
Take `COc1ccc(NC(C)=O)c([N+](=O)[O-])c1`: the growth inhibition in experiment [1] was 23.3%; in experiment [2], 0.25%; in experiment [3], 19.3%; in experiment [4], 16.3%; in experiment [5] it was -8.35%; in experiment [6], 6.3%.
For `Cc1nc2scc(C)c2c(=S)[nH]1`, the growth inhibition in experiment [1] is -0.85%; in experiment [2] it was 1.5%; in experiment [3], 6.75%; in experiment [4], -38.9%; in experiment [5], -11.8%; in experiment [6], -2.45%.
Turning to `Clc1ccc(-c2c3nc(c(-c4ccc(Cl)cc4)c4ccc([nH]4)c(-c4ccc(Cl)cc4)c4nc(c(-c5ccc(Cl)cc5)c5ccc2[nH]5)C=C4)C=C3)cc1`, the growth inhibition is -30.6% in experiment [1]; -17.9% in experiment [2]; -12.4% in experiment [3]; 15.8% in experiment [4]; -14.3% in experiment [5]; -18.9% in experiment [6].
